Experimental findings from PubChem BioAssay (NCATS) are described below.

Records with an inconclusive call do not appear. Active and inactive are the calls of the source. Calls follow the shape of the dose curve; as a rule, active = well fitted cell-killing curve with a large enough effect; inconclusive = small, poorly fitted or top-dose-only effect, or effect the other way; inactive = flat fitted curve, though single readings scatter. Where a SMILES comes first, the peptide text is derived from it. [ ]: non-standard residue; d: D form.
% is scaled to controls: 0 for no effect and ±100 for the full control effect.

For the assay, the system named is HeLa. The experiment in a line: Primary qHTS to identify gynecologic anti-cancer compounds using libraries of approved drugs and bioactive compounds (AID 1345084). Also: nearly all actives have a fitted effect of over 55% in size. Particulars: Gynecologic cancer cell panel viability, ATPlite luminescence, 48 h; series mostly up to 57.5 µM; activity change, negative = cytotoxicity: at the top concentration. The method in brief:
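Five-point cytotoxicity, 48 h drug exposure at 37 C, 5% CO2, on cells seeded 16 h beforehand. ATP content read by ATPlite luminescence.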
As for `C[C@H](NCc1ccc(OCc2ccccc2F)cc1)C(N)=O`, the “activity change, negative = cytotoxicity” value was -1.95% (inactive). Turning to `CC(=O)N[C@H](Cc1ccc(O)cc1)C(=O)N[C@H](CCCN=C(N)N)C(=O)N[C@H](Cc1ccccc1)C(N)=O` (Ac-[dY]-[dR]-[dF]-NH2), the “activity change, negative = cytotoxicity” value is 17.8% (inactive). As for `Nc1ncnc2c1ncn2[C@H]1CCCO1`, the “activity change, negative = cytotoxicity” value was 14.6% (inactive).

Take `CCC(=O)O[C@]1(C(=O)CCl)[C@@H](C)C[C@H]2[C@@H]3C[C@H](F)C4=CC(=O)C=C[C@]4(C)[C@@]3(F)[C@@H](O)C[C@@]21C`: the “activity change, negative = cytotoxicity” value was -3.97% (inactive). As for `CCOc1ccc(-c2ccc(Cn3c(CC(C)(C)C(=O)O)c(SC(C)(C)C)c4cc(OCc5ccc(C)cn5)ccc43)cc2)cn1`, the Potency entry was “inactive”. As to `CC1OC(OC2C(CO)OC(OCC3OC(OC(=O)C45CCC(C)(C)CC4C4=CCC6C7(C)CCC(OC8OC(C(=O)O)C(O)C(OC9OC(CO)C(O)C(O)C9O)C8O)C(C)(C)C7CCC6(C)C4(C)CC5)C(O)C(O)C3O)C(O)C2O)C(O)C(O)C1O` (configuration not stated), the activity change, negative = cytotoxicity is -1.58% [at 6.55 µM] (inactive). For the compound `CC1CCC2(C)C(CC(O)C(O)C23CO3)C1(C)CCC1=CC(=O)OC1O` (configuration not stated), the “activity change, negative = cytotoxicity” value was -1.86% [at 38.5 µM] (inactive).
